# According to PMC5540273 (PLoS ONE, 2017):
# How the values were obtained:
# Conditions in all cases: concentration: 1 μM, replicates: in singlicate; n = 1
# CSNK1G1 = test system: CSNK1G1
# CSNK1G2 = test system: CSNK1G2
# CSNK1G3 = test system: CSNK1G3
# CSNK2A1 = test system: CSNK2A1
# CSNK2A2 = test system: CSNK2A2
# CTK = test system: T1, CTK
# T1 construct: gene MATK
# DAPK1 = test system: DAPK1
# DAPK2 = test system: DAPK2
# DAPK3 = test system: DAPK3
# DCAMKL1 = test system: T2, DCAMKL1
# T2 construct: gene DCLK1
# 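Also: KINOMEscan kinase panel screen.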
Compound,%Inh (CSNK1G1) [%],%Inh (CSNK1G2) [%],%Inh (CSNK1G3) [%],%Inh (CSNK2A1) [%],%Inh (CSNK2A2) [%],%Inh (CTK) [%],%Inh (DAPK1) [%],%Inh (DAPK2) [%],%Inh (DAPK3) [%],%Inh (DCAMKL1) [%]
COc1cccc(NC(=O)NCCNc2ccnc(Nc3ccc(F)cc3)n2)c1 [GSK1379879],0,0,23,0,7,0,0,0,17,9
O=C(Nc1n[nH]c2nc(-c3ccccc3)ccc12)C1CC1 [SB-708999],0,0,68,23,75,0,0,11,4,4
CN(c1ccc2c(c1)nc(NCc1ccccc1)n2C)c1ccnc(Nc2ccc(CS(C)(=O)=O)cc2)n1.Cl [GW811603],0,4,0,16,8,5,13,0,0,0
CN(C)CCOc1ccc(-c2cc(-c3ccc(Cl)c(O)c3)c(-c3ccncc3)[nH]2)cc1.Cl.Cl [SB-684387],36,0,37,24,32,3,14,0,22,21
Cc1ccccc1CC(=O)N1CCc2cc(-c3cn(C)c4ncnc(N)c34)ccc21 [GSK2603346],12,5,17,30,15,14,0,0,0,0
CNc1nccc(-c2ccc3c(N)n[nH]c3c2)n1 [GSK2206003],14,0,33,43,62,0,29,31,39,0
N#CC1(c2cccc(C(=O)Nc3cccc(Oc4ccc5nc(NC(=O)C6CC6)sc5n4)c3)c2)CC1,0,7,0,0,0,0,0,44,13,3
O=C1NC(=O)C(c2ccccc2Cl)=C1Nc1cccc(Cl)c1 [SB-342409],14,0,26,0,0,24,0,0,15,13
Cc1cc(-c2c(-c3ccc(F)cc3)ncn2CCCN2CCOCC2)nc(N)n1 [SB-222517],0,8,0,0,0,0,0,21,38,40
